# Results as given in ChEMBL document CHEMBL3988442, “University of Dundee, Small-Polar-MMV Screening Library” (2021).
# The campaign covered roughly 38,000 compounds. About 1,200 (3.2%) showed an effect of 50% or more. The median lay at about -58%. The sample as a whole holds a higher share of strong results than the screen did.
# Tested on: Plasmodium falciparum
# Experiment: Calibr Malaria Delayed Death Assay SOP
# Format: functional, organism-based
# Set-up: scale not given: in the data most compounds retested in dose-response had high values
# Details: concentration 4.99e-06 (unit not given; other assays of the set use mol/L)
row,Structure (SMILES),Percent Effect
1,Cc1ccccc1CN1CC[C@H]2C[C@H](C(=O)N(C)C)O[C@H]2C1.O=C(O)C(F)(F)F,-65.63%
2,COCCN1C[C@@H]2CN(C(=O)[C@H]3CCCO3)C[C@@H]2C1=O,-140.9%
3,O=C(O)C(F)(F)F.c1cnc(N2CC[C@@H](OCC3CC3)[C@@H]2Cc2cccnc2)nc1,-48.06%
4,Cc1cnc(N2CCC3(CC2)CN(Cc2cccs2)CCO3)nc1.O=C(O)C(F)(F)F.O=C(O)C(F)(F)F,-40.39%
5,CC1CN(CC(=O)NCc2ccc(F)cc2)CCN1c1nccs1 (configuration not stated),-59.43%
6,OC(CN1CCN(CC2CCCCC2)CC1)c1ccccc1 (configuration not stated),2.939%
7,Cc1ccc2cccc(S(=O)(=O)N(C)CC3CCN(C)CC3)c2n1,56.89%
8,CC(C(=O)Nc1ccc(N2CCCCC2)nc1)n1ccnc1 (configuration not stated),-81.15%
9,c1cc(CNCC2CNc3ccnn3C2)cc(Cn2cccn2)c1 (configuration not stated),-27.88%
10,O=C(Cc1ccncc1)N1CCC2(CC1)CC(c1ccccc1)CO2.O=C(O)C(F)(F)F (configuration not stated),-32.94%
11,O=C(CNc1ccccc1Cl)Nc1cc(-n2cnnn2)ccc1F,-95.2%
12,CN(Cc1ccncc1)Cc1nccn1Cc1ccccc1,-44.2%
13,COc1ccccc1C1(CNCc2ccc(C#N)cc2)CCOCC1,76%
14,Cc1nc(CN2CCc3cnc(C(C)C)nc3C2)oc1C,-83.71%
15,COCCN1CCC(CNC(=O)Nc2ccc(F)c(Cl)c2)C1 (configuration not stated),-33.14%
16,CCCN(CCC)c1ncc(S(=O)(=O)c2ccccc2)c(N)n1,-11.95%
17,Cc1noc(C)c1CN1CC[C@H]2OCC[C@@]2(C(=O)N2CCOCC2)C1.O=C(O)C(F)(F)F,-52.8%
18,Cc1n[nH]cc1CNCc1cccc(OCC(F)(F)F)c1.Cl,56.25%
19,COC[C@@]12CCC[C@@H]1CN(C(=O)CN(C)C)C2.O=C(O)C(F)(F)F,-5.547%
20,Cn1cncc1CN1CCC2(CC1)CCN2c1ncccn1,-81.78%
21,COc1ccc2ccccc2c1CNCC1CCS(=O)(=O)C1.Cl (configuration not stated),66.1%
22,COCCN(C)C[C@@H]1CN(C(=O)NC2CCCCC2)C[C@@H]1CO,-45.61%
23,CC(=O)N1CCN(C(=O)Cn2ccc3c(Cl)cccc32)CC1,-40.91%

row,Structure (SMILES),Percent Effect
1,Cc1cc(N2CCCC(O)(CN(C)C)C2)c2cc3c(cc2n1)OCO3 (configuration not stated),79.58%
2,O=C(NCCCO)c1cc(-c2cc[nH]n2)n2ccccc12.O=C(O)C(F)(F)F,-31.15%
3,CCn1cncc1C1CC(=O)Nc2c1c(C)nn2-c1ccc(C)cc1 (configuration not stated),-199.9%
4,CC(C)OC[C@H]1CCC[C@]12CN(C(=O)C1CCOCC1)CCO2,-62.83%
5,Cc1ccnc(NC(=O)c2[nH]nc(C(C)C)c2Br)c1,72.66%
6,Cc1cccc(Nc2nccnc2C2CCCN(CC(=O)N(C)C)C2)n1 (configuration not stated),-114.3%
7,CN1CC=C(CCN(C)C(=O)CCc2ccccc2)CC1,19.5%
8,COc1ccc(CNCC(C)Oc2ccccn2)cc1Cl.Cl (configuration not stated),13.86%
9,CC(=O)Nc1nc(C2CCN(C(=O)c3cncs3)CC2)cs1,38.41%
10,O=C(NC1CCN(CC2CCCC2)C1)N1CCC(OCC2CC2)CC1 (configuration not stated),63.12%
11,N[C@@H]1CC[C@@H](Nc2nccc(CCC(F)(F)F)n2)C1,-7.999%
12,CCN(CC)C(=O)CSc1nc2c(cnn2CCO)c(=O)[nH]1,-60.63%
13,O=C1CCNc2ccc(F)cc2CN1Cc1ccccc1,-35.83%
14,O=S(=O)(NCCCN1CCCC1)c1cc(F)cc(F)c1,66.12%
15,O=C(Cc1ccccn1)N1CCc2ncnc(NC3CCC3)c2CC1.O=C(O)C(F)(F)F,-99.33%
16,CCOc1cccc(CNc2ccccc2Cl)c1O,-149%
17,CN(CC1COCCO1)c1ncnc2cc(F)ccc12 (configuration not stated),-82.12%
18,Cc1cnn(CC2CCCCN2C(=O)c2cccc(C(N)=O)c2)c1 (configuration not stated),-136.1%
19,O=C(NCCN1CCC(c2cccs2)CC1)Nc1cccs1,62.79%
20,COc1ccc(F)c(CN2CCCC(O)(CNCC(C)(C)C)C2=O)c1 (configuration not stated),48.73%
21,COc1ccc(C2(NC(=O)c3ccc(=O)n(C)n3)CCCC2)cc1,-78.19%
22,Cc1ccc(N2CC[C@H]3CO[C@H](CN(C)Cc4ccco4)[C@H]3C2)nn1.O=C(O)C(F)(F)F.O=C(O)C(F)(F)F,-41.04%
23,NC1(C(=O)NCC2CCCN(Cc3cccc4nonc34)C2)CCC1 (configuration not stated),38.45%

row,Structure (SMILES),Percent Effect
1,O=C(O)C(F)(F)F.O=C1C[C@H]2[C@@H](CCN2C(=O)c2ccoc2)N1CCN1CCOCC1,-16.54%
2,CC(=O)N1CCC2(CC1)c1ncc(-c3ccc(F)cc3)n1CCN2C,-51.39%
3,Cc1ccnc(OCC(=O)N2CCCC2)n1,-75.67%
4,CCN(CC)c1ccc(-c2ccc(C)c(S(N)(=O)=O)c2)nn1,-97.64%
5,CC(C)[C@@H]1CN(CCOc2ccccc2)C[C@H]1NS(=O)(=O)N(C)C,40.07%
6,CC1CCN(CCNC(=O)c2sccc2C2CC2)CC1,-42.92%
7,O=C(Nc1nnc[nH]1)C(c1cccc(F)c1)N1CCOCC1 (configuration not stated),-17.23%
8,CCN(CC)C(=O)COc1ccnc2cc(OC)ccc12,-91.77%
9,C[C@]1(O)CN(CCO)CC[C@@H]1Oc1cccc(F)c1,63.55%
10,CCC(CNC(=O)CNC(C)=O)Oc1cccc(F)c1 (configuration not stated),84.82%
11,C[C@@H](O)CNC(=O)c1nc(Cc2c(Cl)cccc2Cl)no1,-61.62%
12,CCc1ncc2c(n1)CN(c1nccc(C3CCCC3)n1)C2,-48.7%
13,Cc1ccc2nc(CN3CCN(C4CCCC4)C(=O)C3)cc(O)c2c1,-147.5%
14,CC(C)C(=O)N1CCCC2(CCCN2CC2CCCC2)C1.O=C(O)C(F)(F)F (configuration not stated),59.96%
15,CCc1ccc(CN(C/C=C/c2ccccc2)CCOC)nc1,52.86%
16,CCc1ccccc1CNC(=O)CNCC(F)(F)F,-137.2%
17,CCc1[nH]c2c(CNc3cncc(C(=O)N(C)C)n3)cc(C)cc2c1C,-71.53%
18,COc1cc(CNc2cc(N3CCCC3CO)ncn2)ccn1 (configuration not stated),-84.2%
19,CC(=O)Nc1nc(CS(=O)(=O)Cc2ccccc2)cs1,-16.97%
20,CC(C)[C@]1(O)CN(C(=O)C2(Cn3cccn3)CC2)C[C@H]1C,-13.49%
21,O=C(Nc1cn[nH]c1)N1CCN(CCSc2ccccc2)CC1,-6.157%
22,O=C(CCO)N1CC[C@@H]2CN(C(=O)c3ccco3)CCO[C@@H]2C1,-32.06%
23,CCCc1nc(N2CCSCC2)c2c(n1)c(C)nn2CC,-63.17%

row,Structure (SMILES),Percent Effect
1,Cc1ccc(-c2n[nH]cc2CNCC2CCN(CC(C)O)CC2)cc1 (configuration not stated),-46.8%
2,CN(Cc1ccoc1)C(=O)C1(Oc2ccc(Cl)cc2)CCNCC1,67.21%
3,Cc1noc(C(C)C)c1C(=O)NCCCOC(C)C,-142.4%
4,CCc1cc(N2C[C@H](C3CC3)[C@@H](N)C2)nc(N2CCCC2)n1,69.94%
5,Cc1cc(C)n(CC(C)NCCN2CCc3ccccc32)n1 (configuration not stated),52.4%
6,COc1ccccc1CCN(C)Cc1nc(N)nc(N(C)C)n1,69.03%
7,COc1ccc(F)cc1CN1CCCC1Cn1nc(C)nc1C (configuration not stated),-22.72%
8,CCc1noc(C)c1C(=O)NCc1cc[nH]n1,-11.39%
9,CC(NCC1(N(C)C)CCOCC1)c1ccc(S(C)(=O)=O)cc1 (configuration not stated),-124.5%
10,CN(C)CC(=O)N1CCc2sc(C(=O)NCC3CC3)cc21.O=C(O)C(F)(F)F,-49.99%
11,C=C/C=c1\c(=C/C)oc2c(NCc3ccccc3)ncnc12,-45.75%
12,Cc1cnn(CC2CCCN2Cc2nc3ccccc3nc2C)c1 (configuration not stated),-94.42%
13,Cc1cccc(C(=O)N(C)C2CCN(c3ccccn3)CC2)c1C,-82.1%
14,Cc1ccsc1C(O)CNC(=O)Cc1ccc(F)cc1 (configuration not stated),-29.72%
15,CN(Cc1cccs1)Cc1nnsc1Cl,-133.9%
16,Cc1cc(N2CCCC3(CN(C)C(=O)O3)C2)c2cc3c(cc2n1)OCO3 (configuration not stated),-65%
17,Cc1cccc(CS(=O)(=O)NCc2nn(C)c3c2COCC3)c1,-48%
18,Cn1cc(N2CCC3(CCCN(C(=O)c4ccnn4C)C3)C2=O)cn1 (configuration not stated),-100.5%
19,Cc1cccc(N2CCN(CCS(=O)(=O)c3ccc(Br)cc3)CC2)c1C,-66.5%
20,CC(C)C[C@H](NC(=O)Cn1ccc2c(Cl)cccc21)C(=O)O,-50.44%
21,Cn1cnc(S(=O)(=O)N2CCN(Cc3ccco3)CC2)c1Cl,-15.28%
22,CCS(=O)(=O)N1CCN(CCn2cccn2)c2nc(C)ccc2C1.O=C(O)C(F)(F)F,-65.79%
23,CC[C@H]1CN2CC[C@H]1C[C@@H]2CNCc1cccc(C#N)c1,34.74%

row,Structure (SMILES),Percent Effect
1,Nc1nc2c(c(N3CCCC(c4nnc5ccccn45)C3)n1)CCNC2 (configuration not stated),84.29%
2,CC1CCN(CCCNS(=O)(=O)c2cccc(F)c2)CC1.Cl,53.06%
3,O=S(=O)(c1ccc(F)cc1F)N1CCCCC1c1nnc2n1CCCC2 (configuration not stated),-68.7%
4,Cc1ncsc1C(=O)NCCNc1ncccn1,-77.02%
5,Cc1ncncc1C(=O)N1CCCC(c2[nH]ncc2S(C)(=O)=O)C1 (configuration not stated),-131.2%
6,Cc1ccc(OCCC(=O)N2CCCC(n3nc(C)nc3C)C2)cc1 (configuration not stated),0.003662%
7,O=C(O)C1CCN(C(=O)CCn2ccc3cc(Br)ccc32)CC1,-107.6%
8,O=C(CCNCc1cccc2c1OCCCO2)NC1CCCC1,12.04%
9,CN1CCCc2c1nc1c(c2N)CCCC1.O=C(O)C(=O)O,75.22%
10,CC(CNS(=O)(=O)CCCC#N)c1ccsc1 (configuration not stated),-35.87%
11,Cn1cc(CNCCC(=O)NCc2ccccc2)c(-c2cccnc2)n1,-26.7%
12,CC(=O)N1CC[C@H]2[C@H](C[C@@H](Cn3cncn3)N2c2nccs2)C1.O=C(O)C(F)(F)F,-37.22%
13,COCCN(Cc1cccnc1)S(=O)(=O)c1ccc(F)cc1C,-88.98%
14,CC(=O)N(c1ccc(C)cc1)c1nc(CN2CCCC(C)C2)cs1 (configuration not stated),82.35%
15,CN(C)c1ncc(CNC(=O)Nc2ccccc2F)n1C,-31.3%
16,CS(=O)(=O)N1CCC2(CC1)CC(NCc1ccccn1)c1ccccc12 (configuration not stated),1.106%
17,CCC(NC(=O)CNC(=O)OC)c1cc(F)ccc1F (configuration not stated),-47.96%
18,CC1CCN(CCNC(=O)c2ccn(-c3ccccc3)n2)CC1,21.68%
19,Cn1nc(C(=O)N2CCCC2)c(F)c1NC(=O)Cc1ccccc1,-43.72%
20,CCC(=O)N1CCc2onc(CNS(C)(=O)=O)c2C1,-110.9%
